PMK inhibit – blocks S. pneumoniae phosphomevalonate kinase; 65,000 compounds, 0.49% hits; purified PMK, PK/LDH-coupled NADH absorbance 340 nm; AID 539; inhibition, % at 10 µM;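 active = top-ranked compounds by inhibition in the single 10 µM screen, taking a fixed number of the strongest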
Spn MK inh – blocks S. pneumoniae mevalonate kinase; purified MK, PK/LDH-coupled NADH absorbance 340 nm; inhibition, % at 10 µM; 65,000 compounds, 0.48% hits; AID 555;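 active = ranked among the strongest by inhibition in the single 10 µM screen, a fixed top-ranked set picked for dose follow-up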
Abs 340nm – compound absorbs light at 340 nm; compound absorbance at 340 nm, fold over control; fold change at 10 µM; 65,000 tested, under 10 active;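 active = at 10 µM dose, initial 340 nm absorbance at least 2 fold that of control wells; inactive = change under 2 fold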;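 note: initial absorbance extrapolated from kinetic A340 decline of NADH oxidation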
Spn DPM-DC inh – blocks S. pneumoniae diphosphomevalonate decarboxylase; purified DPM-DC, PK/LDH coupled NADH fluorescence; calls only at 10 µM; 65,000 compounds, 0.49% hits;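 active = the 320 compounds with the highest percent inhibition in the single-dose primary screen, excluding strongly autofluorescent ones, cut at about 32% in these data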;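 note: kinetic rate of NADH fluorescence loss reporting ADP formed by the decarboxylase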
Fluor 339 460 – intrinsic fluorescence of library compounds, ex339/em460 – biochemical, MLSMR library, data from DPM-DC assay, artefact control, profiling panel; compound autofluorescence, ex339/em460 nm, NADH buffer; hits give high values; 1 = no-compound wells, NADH background; fluorescence fold increase at 10 µM; 65,000 compounds, 5.5% hits; AID 709;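 active = at 10 µM, mean starting fluorescence two-fold or more over control wells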;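 note: signal is the first read of a kinetic run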
NADH coupling – inhibition of NAD/NADH coupling enzymes, library profiling; coupled PK/LDH NADH assays, four targets; IC50, µM (titrated, usually from 10 µM); 65,000 compounds, 0.02% hits; AID 774;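 active = single-dose screening hits from any of four coupled enzyme assays that gave an IC50 when retested across doses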;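 note: the DPM-DC format reads NADH fluorescence rather than 340 nm absorbance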
Numbers stand for hits. Compounds with a hit are over-represented: about 6.8% of the library has one in this group of screens.

What do the screens show for `Nc1c(C(=O)OCC2CCCO2)c2nc3ccccc3nc2n1C1CCCCC1` (stereo not given)?
PMK inhibit: inactive; Spn MK inh: inactive; Abs 340nm: inactive; Fluor 339 460: 2.1; NADH coupling: inactive

How did Cc1ccc2c(c1)N(CC(=O)OC(CC(C)C)C(=O)NC1CCCC1)C(=O)CO2 (stereo not given) do in these assays?
PMK inhibit: inactive; Spn MK inh: inactive; Abs 340nm: inactive; Spn DPM-DC inh: inactive; Fluor 339 460: inactive; NADH coupling: inactive

Results for O=C(O)CSc1cccc2cccnc12 ?
PMK inhibit: inactive; Spn MK inh: inactive; Abs 340nm: inactive; Fluor 339 460: 2.2; NADH coupling: inactive

Results for Cc1ccc2nc3ccc(N4CCN(C)CC4)nn3c(=O)c2c1 ?
PMK inhibit: inactive; Spn MK inh: inactive; Abs 340nm: inactive; Spn DPM-DC inh: inactive; Fluor 339 460: 2.32; NADH coupling: inactive

What do the screens show for `CC(=O)c1cccc(NC(=O)Nc2cccnc2)c1`?
PMK inhibit: inactive; Spn MK inh: inactive; Abs 340nm: inactive; Spn DPM-DC inh: active; Fluor 339 460: inactive; NADH coupling: inactive

How did O=C(CSc1nnc(-c2ccccc2)o1)Nc1ccccc1F do in these assays?
PMK inhibit: inactive; Spn MK inh: inactive; Abs 340nm: inactive; Spn DPM-DC inh: inactive; Fluor 339 460: inactive; NADH coupling: inactive

Results for c1coc(CNc2ncnc3nc[nH]c23)c1 ?
PMK inhibit: inactive; Spn MK inh: inactive; Abs 340nm: inactive; Spn DPM-DC inh: inactive; Fluor 339 460: inactive; NADH coupling: inactive

How did COc1ccccc1N=c1oc2cc(O)ccc2cc1C(=O)NCC1CCCO1 (stereo not given) do in these assays?
PMK inhibit: inactive; Spn MK inh: inactive; Abs 340nm: inactive; Spn DPM-DC inh: inactive; Fluor 339 460: 2.89; NADH coupling: inactive

How did CC1(C)CC(=O)C(C(C2=C(O)CC(C)(C)CC2=O)c2cccnc2)C(=O)C1 (stereo not given) do in these assays?
PMK inhibit: inactive; Spn MK inh: inactive; Abs 340nm: inactive; Spn DPM-DC inh: inactive; Fluor 339 460: inactive; NADH coupling: inactive

What do the screens show for `CN1CCN(c2nc(-c3ccccc3)c3cc(Cl)ccc3n2)CC1`?
PMK inhibit: inactive; Spn MK inh: inactive; Abs 340nm: inactive; Spn DPM-DC inh: inactive; Fluor 339 460: inactive; NADH coupling: inactive

What do the screens show for `CCNc1nc(N)nc(Oc2ccc(OCCOc3ccc(Cl)cc3Cl)nn2)n1`?
PMK inhibit: inactive; Spn MK inh: inactive; Abs 340nm: inactive; Spn DPM-DC inh: inactive; Fluor 339 460: inactive; NADH coupling: inactive

How did Cc1cccc2cc(C#N)c(NCCCn3ccnc3)nc12 do in these assays?
PMK inhibit: inactive; Spn MK inh: inactive; Abs 340nm: inactive; Spn DPM-DC inh: inactive; Fluor 339 460: 2.6; NADH coupling: inactive

Results for CC(CN1CCN(C)CC1)OC(=O)c1ccc(Cl)cc1 (stereo not given) ?
PMK inhibit: 28; Spn MK inh: inactive; Abs 340nm: inactive; Spn DPM-DC inh: inactive; Fluor 339 460: inactive; NADH coupling: inactive

Results for O=c1[nH]c(N2CCc3ccccc3C2)nc2c1CCCC2 ?
PMK inhibit: inactive; Spn MK inh: inactive; Abs 340nm: inactive; Spn DPM-DC inh: inactive; Fluor 339 460: inactive; NADH coupling: inactive

What do the screens show for `CN(C)CCN(C)Cc1ccc2c(c1)Cc1ccccc1-2`?
PMK inhibit: inactive; Spn MK inh: inactive; Abs 340nm: inactive; Spn DPM-DC inh: inactive; Fluor 339 460: inactive; NADH coupling: inactive

Results for Cc1ccc2cc(CN(CCO)Cc3nnnn3Cc3ccc(F)cc3)c(=O)[nH]c2c1 ?
PMK inhibit: inactive; Spn MK inh: inactive; Abs 340nm: inactive; Spn DPM-DC inh: inactive; Fluor 339 460: inactive; NADH coupling: inactive

How did COc1ccc2[nH]c(=O)c(CNC3CCCCC3)cc2c1 do in these assays?
PMK inhibit: inactive; Spn MK inh: inactive; Abs 340nm: inactive; Fluor 339 460: 2.7; NADH coupling: inactive

What do the screens show for `CC(=O)c1ccc(-c2nc3c4ccccc4ccn3c2C(C)=O)o1`?
PMK inhibit: inactive; Spn MK inh: inactive; Abs 340nm: inactive; Fluor 339 460: 2.2; NADH coupling: inactive

Screening results: PubChem, SRMLSC
